From the supplement of paper PMC7380943
Where a name gives a salt, the structure may show the parent alone. ± gives the standard deviation of the averaged measurements.

How the values were obtained:
[1] = system: CLZ3 (HCA2 human fibroblast dual HR-NHEJ reporter); assay: NHEJ repair efficiency (GFP+ cells) relative to control (log10 fold); higher = more non-homologous end joining; conditions: 5 µM; doxycycline 0.5 ug/mL
[2] = system: CLZ3 (HCA2 human fibroblast dual HR-NHEJ reporter); assay: HR repair efficiency (tdTomato+ cells) relative to control (log10 fold); higher = more homologous recombination; conditions: 5 µM; doxycycline 0.5 ug/mL
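Wherever HR repair efficiency (tdTomato+ cells) relative to control is given: compound given one day before doxycycline, which switches on I-SceI endonuclease expression to create double-strand breaks within the integrated reporter.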
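Wherever NHEJ repair efficiency (GFP+ cells) relative to control is given: compound given one day ahead of doxycycline, which switches on I-SceI endonuclease to cut the chromosomally integrated reporter and create DSBs.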

Compound | NHEJ repair efficiency (log10) [1] | HR repair efficiency (log10) [2]
C=CCc1ccc(O)c(-c2cc(CC=C)ccc2O)c1 [Magnolol] | 0.0133 | 0.105
COc1c(O)cc2c(c1O)C(=O)c1c(cc(C)c(O)c1OC)C2=O [Aurantio-obtusin] | 0.137 | 0.0361
CC1(C)CC[C@]2(C(=O)O[C@@H]3O[C@H](CO[C@@H]4O[C@H](CO)[C@@H](O)[C@H](O)[C@H]4O)[C@@H](O)[C@H](O)[C@H]3O)CC[C@]3(C)C(=CC[C@@H]4[C@@]5(C)CC[C@H](O[C@@H]6OC[C@H](O)[C@H](O)[C@H]6O)[C@@](C)(CO)[C@@H]5CC[C@]43C)[C@@H]2C1 [Akebiasaponin D] | 0.328 | -0.29
CC(CCC(OC1OC(COC2OC(CO)C(O)C(O)C2O)C(O)C(O)C1OC1OC(CO)C(O)C(O)C1O)C(C)(C)O)C1CCC2(C)C3CC=C4C(CCC(OC5OC(COC6OC(CO)C(O)C(O)C6O)C(O)C(O)C5O)C4(C)C)C3(C)C(O)CC12C (centres undefined) [Mogroside Ⅴ] | -0.025 | 0.0038
Cc1ccc(C(C)C)cc1O [Carvacrol] | -0.132 | -0.173
O=Cc1ccc(CO)o1 [5-Hydroxymethyl-2-furaldehyde (5-HMF)] | -0.174 | -0.326
CCCCCCCCCC(=O)CC(O)S(=O)(=O)O (centres undefined) [Sodium Houttuyfonate] | 0.024 | 0.102
CC(C)=CCc1cc2c(cc1O)O[C@H](c1ccc(O)cc1)CC2=O [Bavachin] | 0.0703 | 0.0642
COc1cc2c(cc1O)CC[n+]1cc3c(OC)c(OC)ccc3cc1-2 [Jateorrhizine] | -0.216 | -0.189
COC(=O)c1c2c(c3ccccc3c1O)OC(C)(C)C=C2 [Rubimaillin] | 0.0202 | -0.0243
C=C(C(=O)O)[C@@H]1CC[C@@H](C)[C@@H]2CCC(C)=C[C@@H]21 [Artemisinic acid] | 0.0135 | 0.116
O=C(O)C(O)c1ccccc1 (centres undefined) [Mandelic Acid] | 0.0554 | 0.105
C[C@H]1[C@H](C)CC[C@]2(C(=O)O)CC[C@]3(C)C(=CC[C@@H]4[C@@]5(C)CC[C@H](O)C(C)(C)[C@@H]5CC[C@]43C)[C@H]12 [Ursolic Acid] | 0.324 | -0.12
COc1ccc(C(C)=O)c(O)c1 [Paeonol] | 0.076 | 0.17
O=c1oc2c(O)c(O)cc3c(=O)oc4c(O)c(O)cc1c4c23 [Ellagic acid] | 0.0142 | -0.0224
COC(=O)c1ccccc1O[C@@H]1O[C@H](CO[C@@H]2OC[C@@H](O)[C@H](O)[C@H]2O)[C@@H](O)[C@H](O)[C@H]1O [Gaultherin] | -0.0565 | -0.122
O=C(/C=C/c1ccc(O)c(O)c1)O[C@H]1[C@H](O)C[C@](O)(C(=O)O)C[C@H]1O [Cryptochlorogenic Acid] | 0.102 | 0.168
O=C1O[C@H]2[C@@H]3OC(=O)c4cc(O)c(O)c(O)c4-c4c(cc(O)c(O)c4O)C(=O)OC[C@H]2O[C@@H](OC(=O)c2cc(O)c(O)c(O)c2)[C@@H]3OC(=O)c2cc(O)c(O)c3c2[C@@H]2C1=CC(=O)[C@](O)(O3)C2(O)O [Geraniin] | -0.0851 | 0.0593
O=C1C[C@@H](c2ccc(O)cc2)Oc2cc(O)ccc21 [Liquiritigenin] | 0.037 | 0.142
O=c1c2ccccc2nc2n1CCc1c-2[nH]c2ccccc12 [Rutecarpine] | -0.038 | -0.0255
C=C1CCC[C@]2(C)C[C@@H]3OC(=O)C(C)=C3C[C@@H]12 [Atractylenolide Ii] | -0.0767 | 0.118
COc1cc(/C=C/CO)ccc1O[C@@H]1O[C@H](CO)[C@@H](O)[C@H](O)[C@H]1O [Coniferin] | 0.0205 | 0.0767
CC(C)=CC/C=C(\C)[C@H]1CC[C@]2(C)[C@@H]1[C@H](O)C[C@@H]1[C@@]3(C)CC[C@H](O[C@@H]4O[C@H](CO)[C@@H](O)[C@H](O)[C@H]4O[C@@H]4O[C@H](CO)[C@@H](O)[C@H](O)[C@H]4O)C(C)(C)[C@@H]3CC[C@]12C [Ginsenoside Rg5] | 0.0582 | 0.0507
C/C=C(/C)C(=O)O[C@@H]1[C@H](OC(=O)CC(C)C)c2c(ccc3ccc(=O)oc23)OC1(C)C [Praeruptorin C] | -0.0108 | 0.00182
COC(=O)C1=CO[C@@H](O[C@@H]2O[C@H](CO)[C@@H](O)[C@H](O)[C@H]2O)[C@H]2[C@@H]1[C@H](O)C[C@]2(C)OC(C)=O [8-O-Acetyl Shanzhiside Methyl Ester] | -0.0953 | -0.109
COc1cc(C(=O)OCCCCNC(=N)N)cc(OC)c1O [Leonurine] | -0.042 | 0.0155

Compound | NHEJ repair efficiency (log10) [1] | HR repair efficiency (log10) [2]
CCCCCC=CC(=O)CCc1ccc(O)c(OC)c1 [6-Shogaol] | -0.0185 | -0.0794
C[C@H]1[C@H](C)CC[C@]2(C(=O)O)CC[C@]3(C)C(=CC[C@@H]4[C@@]5(C)C[C@@H](O)[C@H](O)[C@@](C)(CO)[C@@H]5[C@H](O)C[C@]43C)[C@H]12 [Madecassic acid] | 0.0926 | 0.143
C[C@]1(O)C[C@@H](O)[C@]2(O)C=CO[C@@H](O[C@H]3O[C@H](CO)[C@@H](O)[C@H](O)[C@H]3O)[C@@H]21 [Harpagide] | 0.0851 | -0.126
O=C[C@H](O)[C@@H](O)[C@H](O)[C@H](O)CO[C@H]1O[C@H](CO[C@H]2O[C@H](CO)[C@H](O)[C@H](O)[C@H]2O)[C@H](O)[C@H](O)[C@H]1O [Manninotriose] | 0.0359 | 0.0215
CC(=O)CCc1ccc(O)cc1 [Raspberry Ketone] | -0.163 | -0.0897
CC1(C)[C@@H](O[C@H]2O[C@H](C(=O)O)[C@@H](O)[C@H](O)[C@H]2O[C@@H]2O[C@H](C(=O)O)[C@@H](O)[C@H](O)[C@H]2O)CC[C@]2(C)[C@H]3C(=O)C=C4[C@@H]5C[C@@](C)(C(=O)O)CC[C@]5(C)CC[C@@]4(C)[C@]3(C)CC[C@@H]12 [Monoammonium glycyrrhizinate] | -0.145 | -0.0779
C/C1=C\CC[C@]23O[C@H]2[C@@H](OC3=O)c2c(C)coc2C1 [Linderane] | -0.0245 | 0.0607
O=c1c(O)c(-c2ccc(O)cc2O)oc2cc(O)cc(O)c12 [Morin] | 0.0612 | 0.0351
O=C1CCC[C@@H]2[C@H]3CCC[N+]4([O-])CCC[C@@H](CN12)[C@@H]34 (some centres undefined) [Oxymatrine] | 0.0707 | -0.0643
C=C(CCC=C(C)C)[C@H]1CC[C@]2(C)[C@@H]1[C@H](O)C[C@@H]1[C@@]3(C)CC[C@H](O)C(C)(C)[C@@H]3[C@@H](O[C@@H]3O[C@H](CO)[C@@H](O)[C@H](O)[C@H]3O)C[C@]12C [Ginsenoside Rk3] | 0.000935 | 0.0532
COc1cc(-c2oc3cc(O)cc(O)c3c(=O)c2O[C@@H]2O[C@H](CO)[C@@H](O)[C@H](O)[C@H]2O)ccc1O [Isorhamnetin-3-O-Glucoside] | -0.0722 | -0.00603
COc1c(O[C@@H]2O[C@H](CO)[C@@H](O)[C@H](O)[C@H]2O)cc2oc(-c3ccc(O)cc3)cc(=O)c2c1O [Homoplantaginin] | 0.0189 ± 0.062 | 0.0763 ± 0.07
CC1=C[C@]2(O)O[C@@]3(CC2=C(C)C)[C@@H](C)CC[C@@H]13 [Curcumenol] | 0.129 | 0.132
CC(C)=CC[C@H](O)/C(C)=C/CO[C@@H]1O[C@H](CO)[C@@H](O)[C@H](O)[C@H]1O [Rosiridin] | 0.096 | 0.104
O=C(O)C(O)Cc1ccc(O)c(O)c1 (centres undefined) [Sodium Danshensu] | -0.0204 | 0.0346
Cn1c(=O)c2c(ncn2CC2OCCO2)n(C)c1=O [Doxofylline] | 0.101 | 0.0399
C[C@@H]1CC[C@@]2(OC1)O[C@H]1C[C@H]3[C@@H]4CC=C5C[C@@H](O[C@@H]6O[C@H](CO)[C@@H](O)[C@H](O[C@@H]7O[C@H](CO)[C@@H](O)[C@H](O)[C@H]7O)[C@H]6O[C@@H]6O[C@@H](C)[C@H](O)[C@@H](O)[C@H]6O)CC[C@]5(C)[C@H]4CC[C@]3(C)[C@H]1[C@@H]2C [Gracillin] | -0.154 | -0.0532
CC(C)=CCc1cc2c(cc1O)oc(=O)c1c3ccc(O)cc3oc21 [Psoralidin] | 0.31 | -0.0999
Oc1cc(O)c2c(c1)O[C@H](c1ccc(O)c(O)c1)[C@H](O)[C@H]2c1c(O)cc(O)c2c1O[C@H](c1ccc(O)c(O)c1)[C@H](O)C2 [Procyanidin B2] | 0.092 | -0.122
C[C@@H]1CCCCCCCCCCCCC(=O)C1 [Muscone] | 0.1 | 0.229
CC(C)=CCC[C@](C)(O[C@@H]1O[C@H](CO[C@@H]2O[C@@H](CO)[C@H](O)[C@H]2O)[C@@H](O)[C@H](O)[C@H]1O)[C@H]1CC[C@]2(C)[C@@H]1[C@H](O)C[C@@H]1[C@@]3(C)CC[C@H](O[C@@H]4O[C@H](CO)[C@@H](O)[C@H](O)[C@H]4O[C@@H]4O[C@H](CO)[C@@H](O)[C@H](O)[C@H]4O)C(C)(C)[C@@H]3CC[C@]12C [Ginsenoside Rc] | 0.0541 | 0.0964
COc1ccc(-c2cc(=O)c3c(O)cc(O[C@@H]4O[C@H](CO[C@@H]5O[C@@H](C)[C@H](O)[C@@H](O)[C@H]5O)[C@@H](O)[C@H](O)[C@H]4O)cc3o2)cc1O [Diosmin] | -0.157 | -0.0408
COc1ccc2cc3[n+](cc2c1OC)CCc1cc2c(cc1-3)OCO2 [Berberine hydrochloride] | -0.127 | -0.283
Cc1ccc(C(C)C)cc1 [p-Cymene] | 0.065 | 0.196
COc1cc2c(cc1O)CC[n+]1cc3c(OC)c(OC)ccc3cc1-2 [Jatrorrhizine] | -0.00725 | 0.0284
O=C(O)/C=C/c1ccc(O)c(O)c1 [Caffeic Acid] | 0.0711 | 0.156
